Results: the supplement of paper PMC10646978
± gives the standard deviation.

How the values were obtained:
Settings in all cases: modulator concentration 10 µM
[1] = tested on: RAW-Dual (murine macrophage reporter line); test: NF-kB reporter (SEAP) activity fold change vs agonist alone; higher = enhanced NF-kB activity
Method in brief: (§1)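 RAW-Dual murine macrophage reporter cells were plated at 50 000 per well in 384-well plates, pin-transferred compound to 10 μM final, and pre-incubated for 1 hour at 37 °C before a PRR agonist was added and the cells incubated overnight. NF-κB activity was read from supernatant SEAP with QUANTI-Blue at 620 nm absorbance, and IRF activity from Lucia luciferase with QUANTI-Luc by luminescence. Each signal was expressed as fold change by dividing by the mean agonist-only control on the same plate. Two replicate plates were averaged, with errors obtained by propagation.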

[2] = tested on: RAW-Dual (murine macrophage reporter line); test: IRF reporter (Lucia luciferase) activity fold change vs agonist alone; higher = enhanced IRF activity
Method in brief: as §1

[3] = tested on: RAW-Dual (murine macrophage reporter line); test: viability score (confluency relative to resting cells, overnight) (fraction); higher = more viable, active = viable (0.7 or more)
Method in brief: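 RAW-Dual macrophages in 384-well plates were treated overnight with compound at 10 μM final. IncuCyte imaging recorded confluency, and IncuCyte software built two confluency masks across every imaged well. The viability score expresses confluency relative to resting cells and was judged against a cutoff, which a compound met only if both masks exceeded 70% of resting cells.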

[4] = agonist: CpG ODN 1826 0.5 ug/mL

SMILES | NF-kB reporter [1, 4] | NF-kB reporter ([1]; agonist: LPS 0.1 ug/mL) | NF-kB reporter ([1]; agonist: MPLA […]) | IRF reporter ([2]; agonist: 3'3'-cGAMP 10 ug/mL) | IRF reporter ([2]; agonist: LPS 0.1 ug/mL) | IRF reporter ([2]; agonist: MPLA […]) | viability score [3]
O=C(C=Cc1ccc(Cl)c(Cl)c1)c1ccc2ccccc2c1O | 1.09 ± 0.1 | 1.06 ± 0.07 | 0.935 ± 0.085 | 0.96 ± 0.041 | 1.57 ± 0.23 | 1.25 ± 0.077 | 1.01 (active)
O=c1[nH]c(=O)n(C2CC(O)C(CO)O2)cc1F (stereo unspecified) | 1.67 ± 0.13 | 0.714 ± 0.057 | 0.978 ± 0.1 | 0.321 ± 0.025 | 0.684 ± 0.14 | 0.545 ± 0.12 | 1.04 (active)
CS(=O)(=O)N(CC(=O)NCCSCc1cccc(Cl)c1)c1ccc(F)cc1 | 0.742 ± 0.059 | 1.06 ± 0.059 | 0.857 ± 0.07 | 1.2 ± 0.03 | 1.13 ± 0.1 | 0.867 ± 0.26 | 1.01 (active)
CC1CCN(c2ccc(-c3ccc(NC(=O)c4ccc5ncsc5c4)cc3)nn2)CC1 | 0.914 ± 0.039 | 0.98 ± 0.078 | 1.02 ± 0.057 | 0.967 ± 0.045 | 1.09 ± 0.12 | 1.17 ± 0.23 | 0.986 (active)
CN(C)CC#CCNC(=O)Nc1ccc(C(F)(F)F)cc1 | 0.935 ± 0.33 | 0.899 ± 0.045 | 0.874 ± 0.058 | 0.425 ± 0.016 | 1.06 ± 0.22 | 1.22 ± 0.13 | 1 (active)
CCOc1ccc2c(c1)C(C)=CC(C)(C)N2 [Prestw-765] | 0.892 ± 0.098 | 1.07 ± 0.055 | 1.11 ± 0.029 | 0.812 ± 0.065 | 0.967 ± 0.052 | 0.997 ± 0.082 | 1 (active)
CC(=O)c1ccc2c3c([nH]c2c1)CCCC3 | 0.792 ± 0.072 | 0.823 ± 0.072 | 1.01 ± 0.092 | 0.936 ± 0.05 | 1.34 ± 0.077 | 1.53 ± 0.15 | 1.01 (active)
CN(C/C=C/C#CC(C)(C)C)Cc1cccc2ccccc12 | 0.812 ± 0.066 | 0.987 ± 0.059 | 1.08 ± 0.095 | 1.12 ± 0.055 | 1.24 ± 0.078 | 1.27 ± 0.12 | 1.01 (active)
C=CCNC(=O)c1cccc(Br)c1 | 0.781 ± 0.061 | 0.962 ± 0.18 | 0.982 ± 0.097 | 0.933 ± 0.044 | 1.11 ± 0.19 | 1.09 ± 0.24 | 1.03 (active)
CCOC(=O)c1ccc2nc(NC(=O)c3ccco3)sc2c1 | 0.971 ± 0.079 | 0.876 ± 0.064 | 1.13 ± 0.14 | 0.996 ± 0.051 | 1.35 ± 0.19 | 1.58 ± 0.3 | 1.01 (active)
CN(C)c1ccc(C=C2C(=O)C(=O)c3ccccc32)cc1Br | 0.989 ± 0.098 | 0.947 ± 0.15 | 0.999 ± 0.036 | 1.02 ± 0.21 | 1 ± 0.043 | 1 ± 0.16 | 1 (active)
CC(=O)N1CCc2ccc(NC(=O)C3(c4ccccc4)CCOCC3)cc2C1 | 0.91 ± 0.063 | 1 ± 0.082 | 1.4 ± 0.075 | 1.22 ± 0.06 | 1.28 ± 0.24 | 1.31 ± 0.54 | 0.979 (active)
CC(=O)N1CCC(C(=O)NC(Cn2nccn2)c2ccccc2)CC1 (stereo unspecified) | 0.87 ± 0.05 | 1.06 ± 0.09 | 1.05 ± 0.082 | 1.04 ± 0.051 | 1.34 ± 0.25 | 1.56 ± 0.46 | 0.935 (active)
O=C(CCC1CCCC1)Nc1cccc(Cl)c1 | 0.771 ± 0.061 | 0.906 ± 0.1 | 1.15 ± 0.1 | 0.943 ± 0.046 | 1.63 ± 0.11 | 1.87 ± 0.16 | 1 (active)
Cc1cccc(NC(=O)Cc2nnc(NC(=O)Nc3ccc(F)cc3)s2)c1 | 1.02 ± 0.11 | 1.03 ± 0.059 | 0.917 ± 0.055 | 1 ± 0.051 | 1.53 ± 0.12 | 1.11 ± 0.15 | 1.01 (active)
CCCCCCCCCCCC1=C(O)C(=O)C=C(O)C1=O | 0.901 ± 0.22 | 0.642 ± 0.034 | 0.675 ± 0.045 | 0.566 ± 0.019 | 0.823 ± 0.09 | 0.774 ± 0.086 | 0.167 (inactive)
CCN1CCN(Cc2c(O)ccc3c2OC(=Cc2ccc(C)cc2)C3=O)CC1 | 1.05 ± 0.078 | 1.03 ± 0.14 | 1.2 ± 0.028 | 0.945 ± 0.058 | 0.967 ± 0.12 | 1.06 ± 0.13 | 0.995 (active)
Cc1ccc(OCCCOc2cccc3cccnc23)c(C)c1 | 0.854 ± 0.11 | 1.1 ± 0.073 | 1.62 ± 0.11 | 0.932 ± 0.07 | 1.26 ± 0.14 | 2.82 ± 0.39 | 0.895 (active)
